The whole screen tested about 140,000 compounds, of which about 1,700 (1.2%) were called active. Shown is part of a subset that was picked to be rich in actives. Values without a mark were called inactive.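 How the source made its calls: active means viability at or below a set limit, 4 SD under the median of all tested compounds (cut at about 3.7% in these data); inactive means the rest.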
Experiment: growth suppression of PTEN-null HCT116, primary screen, cell-based, CellTiter-Glo (AID 827);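 further: PTEN knockout HCT116 line with beta catenin targeted HCT116 as companion control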
Settings: 60 h, at 10 µM, hits give low values

Compound	viability
O=C(c1c(Cl)nc2sccn12)N1CCCc2ccccc21	81.7%
Cc1ccc(C(=O)N2CC(=O)Nc3ccccc32)o1	100%
Nc1nnc(SCC(=O)Nc2ccc3nc(SCC(=O)Nc4ccccc4)sc3c2)s1	72.2%
O=C(/C=C\c1cn(-c2ccccc2)nc1-c1cccs1)N1CCOCC1	67.3%
CCOc1ccc2nc(Nc3nc4ccc(NC(C)=O)cc4s3)sc2c1	90.5%
C=CCNC(=S)NNC(=O)c1ccc(Br)o1	94.9%
Clc1cccc(CN2COc3c(cc(Cl)c4cccnc34)C2)c1	3.76% (active)
Cc1ccc(-n2nc(C)c(/C=N/NC(=O)c3cccs3)c2Cl)cc1	55.5%
COc1ccc(-c2cc(C(=O)NC(Cc3c[nH]c4ccccc34)C(=O)O)c(C)o2)cc1OC (stereo not drawn)	99.7%
CCCSc1nc2[nH]ncc2c(=O)[nH]1	90.6%
O=c1[nH]n(-c2cccc(Cl)c2)c2ncccc12	95.2%
N#Cc1ccc(C(=O)Nc2nc(-c3cccs3)c(C(=O)C(F)(F)F)s2)cc1	40.3%
CCCCN(C)CCC(=O)Nc1ccc(Cl)cc1	91.2%
COc1ccccc1-n1nnnc1S(=O)(=O)Cc1ccc(Cl)cc1	3.39% (active)
Fc1ccccc1/C=C1\CCCC2=C1Nc1ncnn1C2c1ccccc1F (stereo not drawn)	2.48% (active)
CCn1c(=O)cc(SCC(=O)NCCC2=CCCCC2)c2ccccc21	91.3%
CC(NC(=O)c1cccc2ccccc12)c1ccc2c(c1)CCCC2 (stereo not drawn)	25.1%
CCOc1ccccc1C1CC(c2cccc(NS(C)(=O)=O)c2)=NN1C(=O)c1ccccc1 (stereo not drawn)	84.5%
COc1ccc2nc(Nc3nc4cc5c(cc4s3)OCCO5)sc2c1	94.9%
Cc1ccc(S(=O)(=O)N2CCN(CC(=O)N/N=C/c3cc([N+](=O)[O-])ccc3Cl)CC2)cc1	74.4%

Compound	viability
CC(=O)c1cc(-c2ccccc2)n(CCC(=O)NC2CCCCCC2)c1C	74.8%
COc1cc(/C=C2\SC(=S)N(Nc3ncc(C(F)(F)F)cc3Cl)C2=O)cc(OC)c1OC	88.8%
COc1ccc(CCC(=O)OCC(=O)Nc2ccc(C)c(S(=O)(=O)N(C)C)c2)cc1	96.3%
CC(=O)NC1=NN(C(C)=O)C(C)(CCS(=O)(=O)c2ccc(Cl)c(Cl)c2)S1 (stereo not drawn)	94.7%
Cc1ccc(/C=C/C(=O)Nc2cc(S(=O)(=O)N3CCCCCC3)ccc2OCC(F)(F)F)o1	75.3%
CCOC(=O)c1c(C)[nH]c(=S)c(C#N)c1-c1ccccc1	102%
COc1ccc(CCN(C(=O)COc2ccccc2)c2nc(-c3ccccc3)cs2)cc1OC	74.5%
Cc1cccc(NC(=O)c2sc(-c3ccccc3)nc2-c2ccc([N+](=O)[O-])cc2)c1	73.5%
CC1CCN(c2ccc(C(=O)NCc3ccc4c(c3)OCO4)cc2[N+](=O)[O-])CC1	85.2%
COc1ccccc1C(=O)Nc1ccc(OCc2nnc3c4ccccc4c(C)nn23)cc1	101%
CCCOc1ccc(C(=O)C(CCC(CNCC)C(=O)c2ccc(OCCC)cc2)CNCC)cc1 (stereo not drawn)	0.64% (active)
CCCCc1nc(NCc2ccccc2)c(C#N)c2c1CCCC2	82.1%
O=C(Nn1c(-c2ccc(Cl)cc2)nc2ccccc2c1=O)c1cccnc1Cl	102%
Oc1ccc(Cl)cc1/C=N/c1nc2ccccc2[nH]1	93.9%
Cc1cc2oc(C(=O)Nc3c(C)n(C)n(-c4ccccc4)c3=O)c(C)c2cc1Cl	85%
CCOC(=O)c1ccccc1NS(=O)(=O)c1ccc(OC)cc1	15.6%
CC(Nc1nc(N2CCCC2)nc2ccccc12)c1ccccc1 (stereo not drawn)	2.77% (active)
CSCCC(NC(=O)COc1ccccc1)C(=O)Nc1ccc(C)cc1 (stereo not drawn)	96.1%
CCC(C)(NC(=O)c1ccccn1)C(=O)NC1CCCCC1 (stereo not drawn)	105%
C=CCNC(=O)COC(=O)c1ccccc1C(=O)N(C)C1CCCCC1	92.8%

Compound	viability
CC1(C)C2CC=C(/C=N/NC(=O)c3ccc(Cl)cc3)C1C2 (stereo not drawn)	90.5%
C/C(=N\NC(=O)c1ccc(CSc2nc(C)cc(C)n2)cc1)C1CCCCC1	93%
CC(C)(C)C1CCC(OC(=O)CCC(=O)Nc2ccccc2)CC1 (stereo not drawn)	87%
Cc1[nH]c2ccccc2c1C(=O)COC(=O)C(C)C	112%
NC(N)=N/N=C/c1ccc(OCc2ccc(Cl)cc2Cl)cc1	1.56% (active)
O=C(NNc1ccccc1Cl)C(O)(c1cccc(C(F)(F)F)c1)c1cccc(C(F)(F)F)c1	1.89% (active)
CSc1nc(-c2ccccc2)nc(C(Cl)Cl)n1	2.06% (active)
CC(C)(C)CC(C)(C)NCC(O)COCCOc1ccc(Br)cc1 (stereo not drawn)	1.74% (active)
O=C(NNc1c2ccccc2nc2ccccc12)c1cc2ccccc2cc1O	2.39% (active)
CCCCc1nc(NCCN)c(C#N)c2c1CSC(C)(C)C2	2.15% (active)
S=C(NCc1ccc(Cl)cc1)NC1CCCCC1	77.6%
CCn1cc(/C=C2/SC(=S)NC2=O)c(C)n1	103%
CN(C)CCNC(=O)Cc1ccc([N+](=O)[O-])cc1	98.8%
CCOC(=O)c1c(/N=C/c2cc(C)ccc2O)sc2c1CCC2	91.9%
N=c1n(CCc2ccccc2)c2ccccc2n1Cc1ccccc1F	1.8% (active)
Cc1ccc(/C=N\n2c(-c3ccccc3)n[nH]c2=S)s1	109%
O=C(Cc1ccc(Cl)c(Cl)c1)Nc1ccc(SC(F)F)cc1	26.6%
Cc1cccc(N2CCN(C(=O)c3cnn4c(C(F)F)cc(-c5ccccc5)nc34)CC2)c1C	3.53% (active)

Reference: PubChem BioAssay AID827 (SRMLSC, 2007)
